Assay results: PubChem BioAssay
Active and inactive are the calls of the source. Unless noted, the rule behind the calls is not given here.

Key:
[1] = tested on: XIP peptide (Xip251-270) binding; test: small-molecule binders of XIP peptide, primary screen, biochemical, small-molecule microarray, fluorescence 635/667 nm, 0.1 µg/mL protein (AID 1182); conditions: fluorescent protein binding, 635 nm, higher = more signal, called active from +8 up or from −8 down
XIP peptide (Xip251-270) = test: small-molecule binders of XIP peptide, primary screen, biochemical, small-molecule microarray, fluorescence 635/667 nm, 0.5 µg/mL protein (AID 1183); conditions: small-molecule microarray binding, fluorescence 635 nm; higher = more signal
[2] = Plasmodium falciparum growth inhibition, primary screen, strain 3D7, DAPI fluorescence, 100 nL (AID 1184);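 note: parasites grown inside human red blood cells in medium with human serum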; conditions: P. falciparum 3D7 growth, 3 d, higher = more signal
[3] = target: Homeobox protein Hox-A13 (Mus musculus) (UniProt Q62424); test: inhibitors of HoxA13-DNA binding, primary screen, biochemical, fluorescence polarization, labeled oligonucleotide (AID 1185); conditions: 15 min, higher = more signal, called active from +8 up or from −8 down
[4] = inhibitors of hydroxyurea-induced Chk1 phosphorylation, primary screen, imaging, HeLa, phospho-Chk1 antibody, percent positive cells (AID 1186); conditions: hydroxyurea-induced phospho-Chk1 immunofluorescence imaging, higher = more signal
[5] = inhibitors of hydroxyurea-induced Chk1 phosphorylation, primary screen, imaging, HeLa, phospho-Chk1 nuclear intensity (AID 1187); conditions: hydroxyurea-induced phospho-Chk1 immunofluorescence imaging, higher = more signal

Chain of Homeobox protein Hox-A13 (Mus musculus) (Q62424 whole entry, looked up): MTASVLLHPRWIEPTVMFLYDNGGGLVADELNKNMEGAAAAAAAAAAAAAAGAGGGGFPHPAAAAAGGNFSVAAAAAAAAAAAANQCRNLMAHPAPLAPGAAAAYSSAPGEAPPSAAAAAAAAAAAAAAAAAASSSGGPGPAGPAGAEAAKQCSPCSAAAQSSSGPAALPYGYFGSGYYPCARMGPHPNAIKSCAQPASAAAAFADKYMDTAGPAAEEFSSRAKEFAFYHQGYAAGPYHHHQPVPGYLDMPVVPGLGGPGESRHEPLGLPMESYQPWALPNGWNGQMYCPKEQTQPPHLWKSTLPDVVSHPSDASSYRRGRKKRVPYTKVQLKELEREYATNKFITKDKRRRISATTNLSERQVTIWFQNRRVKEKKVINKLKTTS

Row | Compound | composite z-score [1] | composite z-score (XIP peptide (Xip251-270)) | z-score [2] | z-score [3] | z-score [4] | z-score [5]
1 | CN1C(=O)C2C=CC(C(O)c3ccc(-c4ccccc4)s3)N(NC(=O)OC(C)(C)C)C2C1=O (stereo not given) | 0.359 (inactive) | 0.912 | 0.428 | -4.15 (inactive) | 0.307 (inactive) | 0.239 (inactive)
2 | COCCCN1C(=O)[C@@]2(c3ccc([N+](=O)[O-])cc3)CC(=O)N(CC34CC5CC(CC(C5)C3)C4)[C@@H]2c2ccc(CO)cc21 | 0.264 (inactive) | 0.578 | -0.243 | -0.113 (inactive) | -0.313 (inactive) | -0.793 (inactive)
3 | O=C1C[C@@](C(=O)NCc2ccccc2)(c2ccc([N+](=O)[O-])cc2)[C@@H](c2ccc(CO)cc2)N1C1CCCCC1 | 0.58 (inactive) | 0.607 | 0.469 | -2.95 (inactive) | -0.53 (inactive) | -0.0661 (inactive)
4 | C#CCN1[C@@H](Cc2ccccc2)C(=O)O[C@H](Cc2ccccc2)[C@@H]1/C=C/C1CC1 | -0.157 (inactive) | 0.5 | -1.18 | -0.571 (inactive) | -0.352 (inactive) | -0.267 (inactive)
5 | CCCC=C(CCC)[C@@H](NC(=O)OCC(C)C)c1ccc(C(=O)OC)cc1 | 0.402 (inactive) | 0.279 | -0.102 | -1.31 (inactive) | -0.468 (inactive) | -0.598 (inactive)
6 | COc1cc(OC)c(C(O)C2C=CC3C(=O)N(c4ccccc4)C(=O)C3N2Nc2ccc(C(C)C)cc2)cc1Br (stereo not given) | 0.242 (inactive) | 0.785 | -0.0986 | -1.37 (inactive) | -0.78 (inactive) | -0.639 (inactive)
7 | C=C(CCCC)C(=O)CC[C@@H](OC(=O)c1ccccc1-c1ccccc1C(=O)O)c1ccccc1OCCO | 0.721 (inactive) | 0.145 | -2.92 | -6.26 (inactive) | 0.779 (inactive) | 1.38 (inactive)
8 | CC(C)C(CO)N1C(=O)[C@@H]2C3C(=O)OCCC/C=C\[C@H]3OC23C=CCN(Cc2ccccc2)C(=O)[C@@H]13 (stereo not given in full) | 1.22 (inactive) | -0.209 | 0.359 | -5.12 (inactive) | -0.932 (inactive) | -0.842 (inactive)
9 | C[C@]1(C(=O)O)c2ccccc2C(=O)N(Cc2cc(F)cc(C(F)(F)F)c2)[C@H]1c1ccc(CO)cc1 | 0.342 (inactive) | 0.778 | 0.832 | -1.83 (inactive) | 0.117 (inactive) | 0.239 (inactive)
10 | CCCC=C(CCC)[C@@H](NC(=O)c1ccc(C(F)(F)F)cc1)c1ccc(C(F)(F)F)cc1 | 0.237 (inactive) | 0.541 | -0.702 | -3.88 (inactive) | -0.136 (inactive) | -0.377 (inactive)
11 | CN(C)CCCCNC(=O)[C@H]1C[C@H]2C(=O)NCC(=O)N2[C@H]1c1ccc(O)cc1 | 0.372 (inactive) | 0.815 | 0.185 | -4.67 (inactive) | -0.15 (inactive) | -0.186 (inactive)
12 | O=C1C2C=CC(C(O)c3cccs3)N(Nc3ccc([N+](=O)[O-])cc3)C2C(=O)N1c1ccccc1 (stereo not given) | 0.396 (inactive) | -0.0032 | -0.965 | -4.16 (inactive) | -0.479 (inactive) | -0.779 (inactive)
13 | Cc1ccc(S[C@]2(C(=O)NC(C)C)CC(=O)N(C3CCCCC3)[C@@H]2c2ccc(CO)cc2I)cc1 | 0.814 (inactive) | 0.864 | -1.31 | -4.43 (inactive) | 0.243 (inactive) | 0.202 (inactive)
14 | O=C(NC1CC1)[C@@H]1c2ccccc2C(=O)N(CC23CC4CC(CC(C4)C2)C3)[C@H]1c1ccc(CO)cc1 | 0.383 (inactive) | 0.686 | -2.22 | -5.05 (inactive) | -0.0001 (inactive) | 0.169 (inactive)
15 | C=CCC(OC(C)=O)[C@@H]1[C@@H](N(Cc2cc3ccccc3o2)C(=O)Cc2ccc(OC)cc2)c2cc(OCCCO)ccc2N1C(=O)c1ccc2ccccc2n1 (stereo not given in full) | -0.206 (inactive) | -0.454 | -2.17 | -2.1 (inactive) | 0.16 (inactive) | 0.158 (inactive)
16 | CC1=C([C@H](O)CCc2ccccc2)[C@H](CO)n2c(=O)n(-c3ccccc3)c(=O)n2C1 | -0.611 (inactive) | 0.754 | 0.0483 | -2.24 (inactive) | -0.773 (inactive) | -0.906 (inactive)
17 | Cc1ccccc1C(O)C1C=CC2C(=O)N(c3ccccc3)C(=O)C2N1Nc1ccccc1 (stereo not given) | 0.766 (inactive) | 0.889 | -0.189 | -2.86 (inactive) | -1.2 (inactive) | -1.11 (inactive)
18 | CCOC(=O)C[C@H]1[C@H](OC(=O)Cc2ccc3c(c2)OCO3)[C@@H](NC(=O)Cc2ccc(OC)cc2)c2cc(OCCCO)ccc2N1C(=O)Cc1ccc(OC)cc1 | -0.0299 (inactive) | 0.678 | -1.99 | -1.76 (inactive) | -1.33 (inactive) | -1.19 (inactive)

Row | Compound | composite z-score [1] | composite z-score (XIP peptide (Xip251-270)) | z-score [2] | z-score [3] | z-score [4] | z-score [5]
19 | O=C(NCC(O)CO)C1N=C(c2ccc(OCCCO)cc2)N(c2ccccc2)O1 (stereo not given) | 0.654 (inactive) | 0.801 | -0.284 | -2.55 (inactive) | -0.195 (inactive) | -0.257 (inactive)
20 | CN(C)CCCNC(=O)[C@@]1(Cc2ccccc2I)c2ccccc2C(=O)N(C2CCCCC2)[C@H]1c1ccc(CO)cc1 | 0.645 (inactive) | 0.611 | -1.61 | 0.846 (inactive) | -0.332 (inactive) | -0.621 (inactive)
21 | COc1cc(C(O)C2C=CC3C(=O)N(c4ccccc4)C(=O)C3N2Nc2ccccc2F)cc(OC)c1OC (stereo not given) | 0.283 (inactive) | 0.737 | -0.267 | -4.84 (inactive) | 0.409 (inactive) | -0.477 (inactive)
22 | O=C1[C@@H]2[C@@H](CC(COc3ccccc3)=C([C@H](O)CCc3ccccc3)[C@@H]2CO)C(=O)N1Cc1ccccc1 | -0.268 (inactive) | 0.73 | -0.0811 | -6.92 (inactive) | -0.556 (inactive) | -0.945 (inactive)
23 | COc1ccc([Si](C)(C)[C@H]2[C@H](CCO)O[C@@]3(C(=O)N(Cc4ccc(NC(=O)[C@H](C)O)cc4)c4ccccc43)[C@@H]2C)cc1 | 3.4 (inactive) | 0.596 | -2.7 | -4.86 (inactive) | -0.704 (inactive) | -0.43 (inactive)
24 | CCCCC(O)C1C=CC2C(=O)N(c3ccccc3)C(=O)C2N1Nc1ccccc1 (stereo not given) | 0.145 (inactive) | 0.137 | -0.0871 | -4.11 (inactive) | 0.385 (inactive) | 0.283 (inactive)
25 | COc1cc(CO)cc(I)c1O[C@H]1C=C(C(=O)NCCO)C[C@@H]2O[C@H]12 | 0.28 (inactive) | 0.347 | -1.41 | -7.29 (inactive) | 0.552 (inactive) | 0.361 (inactive)
26 | COc1ccc(C(=O)Nc2cccc(CN3C(=O)[C@@]4(O[C@@H](CC(=O)N5CCC[C@H]5CO)[C@H]([Si](C)(C)c5ccc(OC)cc5)[C@H]4C)c4ccccc43)c2)cc1 | 0.802 (inactive) | 0.639 | -2.16 | -2.8 (inactive) | -0.142 (inactive) | 0.071 (inactive)
27 | CC(C)C[C@@H]1NC(=O)[C@@H]2C[C@H](C(=O)NCCCCCCNC(=O)CS)[C@H](c3cccc(OCCO)c3)N2C1=O | 1.63 (inactive) | 0.839 | -0.0654 | -3.13 (inactive) | -0.517 (inactive) | -0.358 (inactive)
28 | C=CCOC(=O)[C@@H]1[C@H]2C(=O)O[C@H](c3ccccc3)[C@H](c3ccccc3)N2[C@H](c2ccc(OCCOC(=O)[C@H]3C[C@H]4C(=O)NCC(=O)N4[C@H]3c3cccc(OCCO)c3)cc2)[C@@]12C(=O)Nc1ccc(I)cc12 | 0.604 (inactive) | 0.794 | -1.9 | 0.337 (inactive) | -0.856 (inactive) | -1.2 (inactive)
29 | C=C1C(=O)C=C2CN(C(=O)c3ccccc3)[C@@](Cc3ccc(OC)cc3)(C(=O)OC)[C@@H]12 | 0.187 (inactive) | 0.691 | -1.17 | -3.61 (inactive) | 0.395 (inactive) | 0.354 (inactive)
30 | CC(=O)NCCCC[C@@H]1NC(=O)[C@H]2C[C@@H](C(=O)NCCCCCCNC(=O)CS)[C@@H](c3cccc(OCCO)c3)N2C1=O | 2.82 (inactive) | 0.349 | 0.287 | -4.38 (inactive) | 0.0478 (inactive) | 1.23 (inactive)
31 | CC[C@@H]1C=C(C(=O)O)[C@H](c2ccc(OC)cc2)N1S(=O)(=O)c1ccc(C)cc1 | 1.98 (inactive) | 0.129 | 2.03 | -2.62 (inactive) | -0.745 (inactive) | -1.26 (inactive)
32 | CCOC(=O)C1=CC[C@@H](c2ccccc2)N(S(=O)(=O)c2ccc(C)cc2)[C@H]1c1ccccc1I | -0.0622 (inactive) | 0.77 | -2.07 | -1.19 (inactive) | 0.0035 (inactive) | -0.763 (inactive)
33 | CN1C(=O)C2C(C1=O)C1C=C(c3ccc(CO)cc3)C2C(C2CC2)N1C (stereo not given) | 0.017 (inactive) | 0.816 | -1.97 | -5.37 (inactive) | -0.287 (inactive) | -0.232 (inactive)
34 | CCOC(=O)C1=CCC(c2cc3ccccc3[nH]2)N(CCN2CC(C(=O)OCC)=CCC2c2cc3ccccc3[nH]2)C1 (stereo not given) | 0.401 (inactive) | 0.737 | -1.51 | -3.81 (inactive) | -0.852 (inactive) | -0.497 (inactive)
35 | C=CC[C@]1(C(=O)NCC(O)CO)COC(c2ccc(OCCCO)cc2)=N1 (stereo not given in full) | -0.933 (inactive) | -1.45 | 0.343 | -4.55 (inactive) | 0.0293 (inactive) | -0.553 (inactive)
